Assay outcomes as filed in PubChem.
ssDAF12 agonist: S. stercoralis DAF-12 nuclear receptor activators, primary screen, cell-based, luminescence, HEK293, GRIP1 co-expression, lit1-tk-luc. Nuclear hormone receptor DAF-12 (Strongyloides stercoralis). HEK293 ssDAF-12/GRIP1 lit1-tk-luc reporter; % of 3 µM dafachronic acid response. AID 652126, 2013. 370,000 tested, 1% active. activation, % at 6.8 µM;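 active means activation above the mean over all tested compounds plus 3 SD, cut at about 0.9% in these data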
SMARCA2 activ: SMARCA2 (BRM) function activators, primary screen, cell-based, luminescence, high throughput; MG213 cells, MMTV-luciferase reporter, dexamethasone, overnight; activation, % at 9.1 µM; 370,000 tested, 1% active; AID 652017, 2013; in the data active means activation above about 7.8%
hgDAF12 agonist: H. glycines DAF-12 receptor agonists, primary screen, cell-based, luminescence, HEK293, GAL4 fusion, UAS-luciferase | Nuclear hormone receptor DAF-12 (Heterodera glycines), GAL4 fusion | HEK293 GAL4-hgDAF12 UAS-luciferase reporter, agonist luminescence; normalized to butyrate control | activation, % at 6.8 µM | 370,000 tested, 1.8% active | AID 687014, 2013;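 active means activation above a cutoff set at the mean of all screened compounds plus 3 SD, cut at about 10% in these data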
DAX1 inh-1: DAX1 (NR0B1) inhibitors on StAR promoter, primary screen, cell-based, luminescence, SF-1 (NR5A1), full-length DAX-1; inhibition, % at 6.8 µM; HEK293T StAR-luciferase reporter, SF-1/DAX-1 repression relief; 370,000 tested, 1.1% active;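 active means inhibition above the mean over all tested compounds plus 3 SD, cut at about 3.6% in these data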;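 further: higher inhibition means more luminescence from relief of DAX-1 repression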
DAX1 inh-2: DAX1 (NR0B1) inhibitors, primary screen, cell-based, HEK293, Gal4-DAX1, luciferase luminescence; Nuclear receptor subfamily 0 group B member 1 (Homo sapiens), P51843; HEK293 Gal4-DAX1 luciferase reporter; inhibition, % at 6.75 µM; 340,000 tested, 0.99% active; AID 504766, 2011;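 active means inhibition above the mean over all tested compounds plus 3 SD, cut at about 4.2% in these data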;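 further: inhibition shows as a rise in luminescence from relieved DAX1 repression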
Target sequence (P51843 207-470 limits assumed): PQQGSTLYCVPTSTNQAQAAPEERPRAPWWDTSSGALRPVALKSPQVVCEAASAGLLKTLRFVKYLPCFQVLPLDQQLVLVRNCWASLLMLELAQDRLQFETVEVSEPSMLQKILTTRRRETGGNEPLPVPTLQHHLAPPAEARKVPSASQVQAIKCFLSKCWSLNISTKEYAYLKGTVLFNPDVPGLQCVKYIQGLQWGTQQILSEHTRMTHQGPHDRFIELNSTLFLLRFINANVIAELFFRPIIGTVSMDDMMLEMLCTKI
hcDAF-12 act: H. contortus DAF-12 nuclear receptor activators, primary screen, cell-based, luminescence, HEK293, lit1-tk-luc reporter. activation, % at 6.8 µM. 370,000 tested, 1.4% active. HEK293 hcDAF-12 lit1-tk-luc reporter; 0% DMSO, 100% Δ7-dafachronic acid;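 active means activation above the mean of all tested compounds plus 3 SD, cut at about 5.5% in these data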
Each line names hits and unclear results; the compound was inactive in the other large screens. An excerpt weighted towards active compounds, which were near 4.8% of everything screened.

COc1cccc(CC2(CO)CCCN(Cc3cn(C)c4ccccc34)C2)c1 (stereo unspecified)	none
CN1CCCCC(NC(=O)CCl)C1=O (stereo unspecified)	none (no result: DAX1 inh-2)
Cc1ccc2c(c1)C1CS(=O)(=O)N(C3CCCC3)C(=O)N1C2 (stereo unspecified)	none (no result: DAX1 inh-2)
C=CCNc1cccc2c1S(=O)(=O)N[C@@H](CC(C)C)CO2	none (no result: DAX1 inh-2)
CCC(C)c1ccc(OCC(=O)Nc2cccc(C(=O)Nc3ccc(C(=O)O)cc3)c2)cc1 (stereo unspecified)	DAX1 inh-1 4.0
Cn1nc(NC(=O)C(F)(F)F)c2ncc(-c3ccc(Cl)cc3)nc21	DAX1 inh-2 4.2
Cc1cccc(C=NNc2cc(C)c3cccc(C)c3n2)n1	hgDAF12 agonist 12.0 (no result: DAX1 inh-2)
Clc1nccnc1N/N=C/c1ccc(Br)cc1	hgDAF12 agonist 13, DAX1 inh-2 5.1
O=C1NC2(CCCCC2)C(=O)N1c1ccccc1	DAX1 inh-2 5.8
COc1ccc2[nH]c3c(c2c1)CCNC3=O	hgDAF12 agonist 10.8
COC(=O)C[C@@H]1CC[C@@H]2[C@H](COc3ccc(NC(=O)Nc4c(C)noc4C)cc3C(=O)N2C)O1	none (no result: DAX1 inh-2)
CCCN1C(=S)c2ccccc2C1c1ccccc1 (stereo unspecified)	ssDAF12 agonist 1.3, DAX1 inh-2 4.7
CCCC(=O)N1CCC[C@]2(CC[C@H](CCC#N)O2)C1	none (no result: DAX1 inh-2)
CN(CCOC(=O)c1cccs1)C1CN(Cc2cn(Cc3ccccc3Cl)nn2)S(=O)(=O)C1 (stereo unspecified)	none (no result: DAX1 inh-2)
CC(C)Oc1cccc(C(=O)NC(=S)Nc2ccccc2)c1	hgDAF12 agonist 12
Cc1cc(C(=O)COc2cccc([N+](=O)[O-])c2)c(C)n1C1CC1	hgDAF12 agonist 13
Brc1ccc(-c2cn3c(n2)SCC3)cc1	hgDAF12 agonist 10.8
COC(=O)C1=C(C)N(Cc2cccc(C(F)(F)F)c2)C(=NCc2ccc3c(c2)OCO3)NC1c1ccc(F)cc1 (stereo unspecified)	none (no result: DAX1 inh-2)
CC1(C)Cc2c(cnn2-c2ccc(F)cc2)C(NC(=O)C(C)(C)O)C1 (stereo unspecified)	none
O=C(CSc1nnc(Cc2cc(=O)[nH]c(=O)[nH]2)n1-c1ccc(F)cc1)N1CCCCC1	DAX1 inh-2 7.9
Cc1ccc(SCC(=O)O/N=C(\N)c2cccc([N+](=O)[O-])c2)cc1	none
COc1ccccc1N=Cc1nc(-c2ccccc2)oc1OC(C)=O	none
CC(/C=C/c1ccccc1)=N\Nc1nc(-c2ccccc2)cs1	none
CCCCn1c(NC(=O)c2ccccc2)nc2ccccc21	none
O=C1/C(=C/c2cccc(F)c2)CSc2sccc21	none
O=C(Cc1ccccc1[N+](=O)[O-])NC1CCN(Cc2ccccc2)CC1	ssDAF12 agonist 1.5
O=C(C1CCN(Cc2ccc(OCc3ccccc3)cc2)CC1)N1CCCC1	none
O=C(OC12CCCN(C1)/C(=C/c1cccnc1)C2)c1ccc(F)cc1 (stereo unspecified)	none (no result: DAX1 inh-2)
Cc1cccc(NC(=O)Cn2nnc3ccccc32)c1	DAX1 inh-2 4.7
O=C(NNC(=O)c1cnccn1)c1ccc(Cl)cc1	DAX1 inh-2 5.8
C/C(=N/NC(=O)c1sc(NS(=O)(=O)c2ccccc2)nc1C)c1ccccc1	DAX1 inh-2 5.6
O=C(N/N=C/c1ccco1)c1cccc(N2CCCC2=O)c1	hgDAF12 agonist 11
COc1ccc(N/N=C(\C#N)C(=N)N2CCCCC2)cc1	DAX1 inh-2 6.4
N#CCCN(Cc1cccnc1)C(=S)Nc1ccccc1Cl	none
CCOC(=O)[C@]12CCCC=C1N(Cc1ccc(OC)cc1)C(=O)[C@@H]2CC(=O)NCC12CC3CC(CC(C3)C1)C2	none (no result: DAX1 inh-2)
CN1C2=C(C(=O)CC(C)(C)C2)C(c2cccs2)C2=C1CC(C)(C)CC2=O	DAX1 inh-2 5.3
N/C(=N\OC(=O)COc1ccccc1)c1ccncc1	DAX1 inh-2 5.3
O=C(NNC(=S)Nc1ccccc1)Nc1ccccc1	none
COc1cccc(C2NC(=O)c3ccccc3O2)c1OC (stereo unspecified)	none
CCn1cc(CN2CCN(Cc3ccc(C)o3)C(CCO)C2)c2ccccc21 (stereo unspecified)	hcDAF-12 act 5.6
O=C1Cc2ccccc2C(=O)N1OCc1ccc(Cl)cc1	ssDAF12 agonist 0.9
CCOC(=O)c1c(C)[nH]c(C(=O)COC(=O)CCSc2ccccc2)c1C	hcDAF-12 act 6.3
Cc1nc2cc[nH]n2c(=O)c1CCc1ccccc1	none (no result: DAX1 inh-2)
CCOC(=O)CC[C@@H]1CC[C@]2(CCCN(C(=O)C3CCCC3)C2)O1	none (no result: DAX1 inh-2)
Cc1ccc(/C=N/Nc2ncc(Cl)cc2Cl)s1	none
COc1cc(C=C2C(=O)c3ccccc3C2=O)cc(OC)c1	DAX1 inh-2 4.7
Cc1ccccc1-c1nc(-c2cccnc2)no1	hgDAF12 agonist 10, hcDAF-12 act 6.1
CCC(C)NC(=O)CNc1nnnn1-c1ccccc1 (stereo unspecified)	none (no result: DAX1 inh-2)
CC1(C)CC(=O)C/C(=N/NC(=O)c2ccc(-c3ccccc3)cc2)C1	none
Cc1cccc(NC(=S)Nc2ccccn2)c1	ssDAF12 agonist 1.0, DAX1 inh-2 5.3
Cc1ccccc1-c1nc2cc(NC(=O)C3CC3)ccc2o1	hgDAF12 agonist 11
O=C(N/N=C/C1CC2CCC1C2)c1c[nH]c2ccccc12 (stereo unspecified)	hcDAF-12 act 5.7
Cc1ccc(-c2nc3cc(N)ccc3o2)c(C)c1	hgDAF12 agonist 12.4
Cc1ccnc2nc(C(=O)Nc3nnc(CC(C)C)s3)nn12	none
O=C1CCC[C@H]2C[C@H](NCc3cccnc3)CC[C@]23CCCN13	none (no result: SMARCA2 activ, DAX1 inh-1, DAX1 inh-2)
c1ccc(Cn2c(-c3ccco3)nc3nc4ccccc4nc32)cc1	none
CC(C)c1ccc2oc(-c3ccc(NC(=O)c4ncn[nH]4)cc3)nc2c1	DAX1 inh-1 4.0
COc1ccc2nc(N/C(N)=N/S(C)(=O)=O)nc(C)c2c1	DAX1 inh-2 4.6
